The results in this text go back to ChEMBL document CHEMBL3988442, “University of Dundee, Small-Polar-MMV Screening Library” (2021).

In this assay the target is T1, Arginase-2, mitochondrial (Homo sapiens) (UniProt P78540).
T1 sequence (whole entry): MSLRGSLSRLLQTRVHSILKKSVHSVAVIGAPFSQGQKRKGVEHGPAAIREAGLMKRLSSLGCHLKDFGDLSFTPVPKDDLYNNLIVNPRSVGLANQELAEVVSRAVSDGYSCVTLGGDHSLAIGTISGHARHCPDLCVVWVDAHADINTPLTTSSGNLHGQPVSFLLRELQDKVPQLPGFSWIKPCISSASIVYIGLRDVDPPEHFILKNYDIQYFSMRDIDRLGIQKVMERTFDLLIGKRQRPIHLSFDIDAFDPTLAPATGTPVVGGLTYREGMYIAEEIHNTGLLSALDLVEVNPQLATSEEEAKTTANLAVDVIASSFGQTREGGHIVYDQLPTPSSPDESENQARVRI
Put plainly: in vitro enzyme assay to detect the production of urea directly proportional to the activity of Arginase II. In kind it is functional. More on the design: scale not given: in the data most compounds retested in dose-response had high values. Particulars: 33.3 µM.
For the compound `N#Cc1ccc(N2CCCN(C(=O)CC3CCCO3)CC2)cc1` (stereo not given), the Percent Effect was -5.61%. For `O=c1ccc(-c2cccs2)nn1CN1CCN(Cc2ccccc2)CC1`, the Percent Effect is -10.4%. With `Cc1ccc(C(=O)NS(=O)(=O)c2cc(Cl)ccc2Cl)c(=O)[nH]1` the figure was -2.4%; with `Cc1nccn1C1CCCN(C(=O)c2cc(O)nc3ccccc23)C1` (stereo not given), -4.18%. With `CCCc1n[nH]c(C2CN(C(=O)c3cc(F)ccc3OC)CCO2)n1` (stereo not given) the figure was -2.52%; with `Cc1cnn(CC2CCCN2CCCc2nc3ccccc3o2)c1` (stereo not given), -4.99%; with `CC(=O)N1CC(Cc2nccc3ccn(C)c23)C1`, 3.96%. In the case of `CC(c1ccc(Cl)cc1)N1CCN(CCNS(C)(=O)=O)CC1` (stereo not given), the Percent Effect was determined as 0.952%. Turning to `CCn1ccnc1-c1nc2cc(S(=O)(=O)N3CCCC3)ccc2n1C`, the Percent Effect was determined as 6.36%. With `Cc1ccc(CNCc2ccc(-n3nc(C)cc3C)nc2)cc1` the figure was 0.383%; with `CC(C)Oc1cccc(C(=O)C2CCCN(C(=O)c3ccccn3)C2)c1` (stereo not given), -1.91%; with `CCCS(=O)(=O)N1CCOCC2(CCN(c3ccccn3)C2)C1` (stereo not given), 1.58%. For `CC(C)Oc1cccc(CNC(=O)NC(C)(C(=O)O)c2ccco2)c1` (stereo not given), the Percent Effect was -1.08%. In the case of `O=C(Nc1cccc(CN2CCOC2=O)c1)N1CCSCC1` it was 3.09%; in that of `Cc1cc(C)cc(NC(=O)CN2CCCC(n3cncn3)C2)c1` (stereo not given), -1.66%. With `Cc1ncsc1CN1CC[C@H]2C(=O)N(c3ccccc3)CCO[C@H]2C1` the figure was 1.17%. With `CCc1nccn1C1CCCN(C(=O)c2ccc3c(c2)OCO3)C1` (stereo not given), the Percent Effect was -3.2%. With `CCN(CC)CC(=O)NCCc1csc(N2CCCC2)n1` the figure was -1.04%; with `COc1cc(NC(=O)c2cc(C)sc2C)c(C(=O)N(C)C)cc1OC`, -37.2%. On to `O=C(Cn1ccc2sccc2c1=O)NCc1ccc2c(c1)OCO2`, for which the Percent Effect is 4.52%.
